Most compounds without a hit are left out; they make up all but 7.4% or so of the library.
Rab9 prom act: activators of Rab9 promoter | Huh7 Rab9 promoter-luciferase reporter, luminescence, 24 h | Potency, µM (series often up to 9.22 µM), without a hit: at the top dose activation, negative = inhibition, most hits filed as activators | 2.8% of 320,000 active | AID 485297; note: % of control where 0% means no effect; nearly all actives have a fitted effect of over 60% in size
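Cell-based reporter: Huh7 stable for Rab9 promoter-driven luciferase, plated in reduced-serum medium with 10% FBS at 1500 cells/well, compound-treated 24 h at 37 °C, luminescence read after 10 min reagent.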
FLuc counter: counter-screen for miR-21 project: firefly luciferase inhibitors or activators | Potency, µM (top dose mostly 57.5 µM), inactives show top-dose activity change, negative = inhibition, hits mostly inhibitors | 6.9% of 360,000 active | AID 588342 | purified FLuc, Km substrates, luminescence inhibition | P08659;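 note: plate controls were vehicle for no effect and reference inhibitor for full effect; nearly all actives have a fitted effect of over 55% in size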
Target sequence (P08659 whole entry, looked up): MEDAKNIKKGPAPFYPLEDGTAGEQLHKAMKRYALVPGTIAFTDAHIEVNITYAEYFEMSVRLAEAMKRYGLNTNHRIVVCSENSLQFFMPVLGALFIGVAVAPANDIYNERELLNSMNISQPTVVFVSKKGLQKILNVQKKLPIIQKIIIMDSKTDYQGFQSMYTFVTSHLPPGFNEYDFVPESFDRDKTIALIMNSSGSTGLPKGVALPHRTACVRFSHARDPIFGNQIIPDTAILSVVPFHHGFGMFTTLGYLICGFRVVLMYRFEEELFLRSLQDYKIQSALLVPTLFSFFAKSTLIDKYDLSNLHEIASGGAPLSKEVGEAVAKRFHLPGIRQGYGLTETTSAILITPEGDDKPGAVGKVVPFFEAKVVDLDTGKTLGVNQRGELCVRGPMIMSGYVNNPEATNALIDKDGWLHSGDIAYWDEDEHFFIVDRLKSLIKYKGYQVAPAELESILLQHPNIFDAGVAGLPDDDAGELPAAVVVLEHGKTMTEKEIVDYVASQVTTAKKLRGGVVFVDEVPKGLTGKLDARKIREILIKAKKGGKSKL
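Purified P. pyralis luciferase (10nM final) with 10uM D-luciferin and 10uM ATP (Km levels) in 50mM Tris acetate pH 7.5, 10mM Mg acetate, 0.01% Tween-20, 0.05% BSA; qHTS 6-point titration, ~60 µM downward; luminescence read.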
SMN2 splice enh: increases expression of the SMN2 splice variant; Potency, µM (doses to about 46.1 µM), without a hit: top-dose activity change, positive = activation, usual class: activators; HEK293 SMN2-luciferase splicing reporter, luminescence, 30-36 h; 2.8% of 210,000 active; AID 1458; note: % of control where 0% means no effect; nearly all actives have a fitted effect of over 55% in size
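qHTS luciferase splicing reporter: luminescence rises when SMN2 exon 7 is included in transfected HEK293 cells. Compound exposure lasted 30-36 h at 37C, with 4.5 mM final sodium butyrate as control, followed by a ONE-Glo read.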
NPC1 promoter act: NPC1 promoter activation. 2.4% of 320,000 active. Huh7 NPC1 promoter luciferase reporter, 24 h. AID 485313. Potency, µM (titrated, usually from 9.22 µM), for inactives: top-dose activation, usual class: activators; note: % of control where 0% means no effect; nearly all actives have a fitted effect of over 60% in size
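Luminescence from an NPC1 promoter-driven luciferase reporter in stably transfected Huh7 cells was measured after 24 h compound treatment at 37 °C, followed by 10 min ambient incubation with luciferase detection reagent.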
ELG1 genotoxic: inducers of genotoxicity in HEK293T ELG1-luciferase cells; HEK293T ELG1-luciferase reporter, luminescence, 16 h; Potency, µM (top dose mostly 46 µM), without a hit: top-dose activity change, positive = activation, hits mostly activators; 1.3% of 330,000 active; AID 504466; note: % of control where 0% means no effect; nearly all actives have a fitted effect of over 60% in size
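Luminescence read-out: rising ELG1-luciferase signal, reflecting elevated ELG1 protein under genetic stress, flags genotoxic compounds. Cells were treated for 16 hr at 37 °C before ONE-Glo detection.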
p53 reactivation: re-activators of mutant p53. Potency, µM (doses to about 92.2 µM), inactives show at the top dose activity change, positive = activation, most hits filed as activators. 0.063% of 320,000 active. H1299 p53-A138V BP100-luciferase reporter, luminescence, 24 h; note: % of control where 0% means no effect; nearly all actives have a fitted effect of over 45% in size
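p53-null H1299 cells stably carrying temperature-sensitive p53-A138V and a BP100-luciferase reporter were pinned with compounds (4-point, 1:5 series) and held 24 hrs at 37 deg C. Luminescence was read 10 min after detection reagent.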
Active calls of the source: *; ? = inconclusive; . = no result given; [ ] = another dose, or the depositor's remark. Calls come from the whole dose curve; as a rule, active = well fitted curve in the direction sought with a large enough effect; inconclusive = small, poorly fitted or top-dose-only effect, or another doubt; inactive = no such curve, though single readings can be large; an effect the other way counts as inactive or inconclusive. Potency is the fitted concentration of half-maximal effect.

SMILES	Rab9 prom act	FLuc counter	SMN2 splice enh	NPC1 promoter act	ELG1 genotoxic	p53 reactivation
Cn1c(CC(=O)Nc2ccccc2Cl)nnc1SCC(=O)NC1CCCCC1	2.6%	1.3%	.	-2.7%	5.1%	7.9%
Cc1oc(-c2ccc(Cl)cc2)nc1CS(=O)CC(=O)NCc1ccccn1 (stereo not given)	-2.5%	-2.4%	.	0.2%	-1.5%	-4.4%
Cc1c(C)c2ccc(OCC(=O)N3CCC(C(=O)O)CC3)cc2oc1=O	-1.2%	19µM*	.	-0.8%	-1.3%	11.1%
CC(C)c1ccc(S(=O)(=O)N2CCN(Cc3cccc(F)c3)CC2)cc1	.	4.0%	.	.	.	.
COc1ccccc1NC(=O)CN(C)S(=O)(=O)c1ccc2c(c1)c(=O)n(C)c(=O)n2C	.	-0.4%	-2.6%	.	.	.
Cc1ccc(N2C(=O)CSC23C(=O)N(CC(=O)NCCc2ccccc2)c2ccccc23)cc1C (stereo not given)	.	-8.0%	.	.	.	.
CCOc1ccc2nc(/N=C/c3nc(-c4ccc(Br)cc4)oc3O)sc2c1	16.9%	-7.3%	17.4%	8.8%	2.2%	15.2%
CCCCOC(=O)c1cccc(NC(=O)c2cc3ccccc3o2)c1	.	8.49µM*	3.55µM*	.	.	.
O=C(c1ccccc1)N1CCSc2sccc2C1=O	?	23.9µM*	-13.8%	?	-12.1%	-12.3%
Cc1ccc2nc(NC(=O)c3cccc(-c4cc5ccccc5oc4=O)c3)sc2c1	?	21.3µM*	0.2%	?	?	23.7%
O=c1c2sccc2nc(SCc2cc(=O)n3ccccc3n2)n1Cc1ccccn1	3.98µM*	-2.8%	12.6µM*	?	?	0.0%
COc1ccc(C(=O)CSc2ccc(-c3ccccc3)nn2)cc1	-5.3%	-15.5%	10.5%	0.4%	-0.8%	3.8%
Cc1ccc(C2=NN(CCC(=O)NCCc3cccc(C)c3)C(=O)CC2)cc1	.	-11.4%	.	.	.	.
CCN(CC)c1ccc(C(=O)N2CCC(c3c[nH]c4ccccc34)(c3c[nH]c4ccccc34)CC2)cc1	.	2.6%	-6.9%	.	.	.
CCN1CCC(N2CCN(c3ccc(Cl)cc3)CC2)CC1	-3.1%	-2.1%	.	11.4%	-1.3%	.
Cn1c(Cl)nc2ccccc21	-0.7%	2.3%	?	-6.5%	-3.2%	-6.0%
N#C/C(=C\c1ccc2c(c1)OCCO2)C(=O)NC1CCCCC1	5.2%	4.78µM*	.	-2.9%	?	?
O=C(O)c1ccc2c(c1)C(=O)N(c1cccc(C(=O)/C=C/c3ccccc3)c1)C2=O	-7.6%	2.69µM*	.	4.1%	4.1%	1.6%
COC(=O)c1cc(-c2ccc(C)cc2)n[nH]1	?	23.9µM*	.	15.5%	?	4.9%
O=C(Nc1cc(Cl)ccc1O)c1cc(-c2ccc3c(c2)OCO3)on1	.	-16.2%	?	.	.	.
C/C(=N\NC(=O)c1cccs1)c1ccncc1	2.3%	.	.	16.2%	5.6%	5.7%
C=CCn1c(SCC(=O)c2cccs2)nc2sc(CC)cc2c1=O	-0.1%	3.6%	-42.6%	-3.6%	-21.7%	-0.8%
CC1CCN(CC(=O)Nc2ccc3c(c2)OCO3)CC1	14.9%	-9.6%	.	12.4%	5.8%	?
C=CCn1c(NCc2c[nH]c3ccccc23)nc2ccccc21	17.2%	23.9µM*	29.3%	17.1%	1.5%	?
CCCCNC(=O)/C(C#N)=C/c1ccc2c(c1)OCCO2	0.8%	9.53µM*	14.3%	-1.3%	?	?
SMILES	Rab9 prom act	FLuc counter	SMN2 splice enh	NPC1 promoter act	ELG1 genotoxic	p53 reactivation
Cc1ccc(CNC(=O)Cn2cnc(C(=O)Nc3ccc(C)c(C)c3)n2)o1	.	.	.	.	?	19.6%
Cc1ccc(-n2c(CCC(=O)O)ccc2-c2cccs2)cc1C	-7.8%	12µM*	-12.5%	1.5%	1.9%	2.9%
O=C(Nc1ccccc1)c1cnc2ccccc2n1	6.7%	12µM*	?	18.5%	?	?
COc1cccc(-n2c(SCC(=O)Nc3cc(C)ccc3C)nc3c(oc4ccccc43)c2=O)c1	.	-0.4%	-7.1%	.	.	.
CN(C)c1ccc(C(=O)OCC(=O)c2cccs2)cc1	1.78µM*	3.38µM*	6.31µM*	3.55µM*	8.2µM*	?
Cc1ccc(NC(=O)c2nnn(-c3ccc4c(c3)OCCO4)c2N)cc1	5.62µM*	10.7µM*	.	2.24µM*	?	?
COCCN(CCOC)Cc1c(O)ccc2c1O/C(=C\c1ccc(C)o1)C2=O	-2.3%	?	.	-1.5%	-1.1%	6.6%
COc1ccc(Cl)cc1NC(=O)C1CC(c2ccccc2O)=NO1 (stereo not given)	-3.8%	0.3%	.	10.5%	0.0%	.
O=C(/C=C/c1ccc2c(c1)OCO2)Nc1nc(-c2ccc(F)cc2)cs1	-1.1%	?	-60.9%	-1.1%	0.0%	6.1%
CCCN1C=CC(=C/C=C(\C#N)C(=O)OCC)C=C1	3.98µM*	6.01µM*	14.1µM*	3.98µM*	?	?
Cc1cc(=O)oc2cc(NC(=O)CCOc3ccccc3)ccc12	26.7%	-2.4%	.	23.4%	?	5.1%
COc1ccc2cc(CNc3ccc(C)cc3)c(=O)n(CC(=O)Nc3ccc(C)cc3Cl)c2c1	.	0.4%	.	.	.	.
CCOC(=O)c1csc(NC(=O)c2cc(=O)c3ccccc3o2)n1	?	15.1µM*	23.2%	15.6%	10.1%	4.8%
COc1ccc([C@H]2CC(=O)C=C(c3cccc(C#N)c3)C2)cc1	-7.3%	1.5%	.	-3.1%	-2.4%	?
CCc1ccc(-n2c(=O)c3c4c(sc3n(CC(=O)NCCCOC)c2=O)CCCC4)cc1	.	3.6%	-1.2%	.	.	.
Cc1cccc(C(=O)NC(=S)Nc2ccc3[nH]c(=O)[nH]c3c2)c1	-1.4%	3.3%	8.9%	-0.7%	0.7%	6.0%
C=CCn1c(C)nc2c(sc3nc4c(cc32)COC(C)(C)C4)c1=O	2µM*	10.7µM*	.	1.78µM*	?	5.5%
Cc1cc(C(=O)NCCc2ccc(Cl)cc2)c2c(C)nn(-c3ccccc3)c2n1	.	0.0%	.	.	.	.
Nc1c(Cl)ncnc1N/N=C/c1ccc2ccccc2n1	?	4.78µM*	-40.6%	?	?	?
COc1ccc(-c2csc(N3CCOCC3)n2)cc1OC	?	12µM*	?	?	18.4µM*	25.0%
O=C(C1CCCN(S(=O)(=O)c2cccs2)C1)N1CCN(c2ccccc2F)CC1 (stereo not given)	.	6.6%	-28.9%	.	.	.
COc1ccc(Cn2ccc3nc(C)c(C(=O)NCc4cccc(OC)c4)cc3c2=O)cc1	.	-2.7%	.	.	.	.
Cc1cccc(OCc2nnc(-c3ccc(F)cc3)o2)c1	14.6%	16.9µM*	.	7.1%	10.4%	11.9%
O=C(COc1ccccc1)Nc1nnc(-c2ccc(F)cc2)o1	-3.1%	-0.4%	.	-3.2%	-9.0%	16.0%

Screening results as filed in PubChem BioAssay.
